Measured values published in PubChem BioAssay (NCATS).
Unmarked numbers belong to inactive results. Calls of active or inactive are those of the source. Calls follow the shape of the dose curve; as a rule, active = well fitted activation curve with a large enough effect; inconclusive = small, poorly fitted or top-dose-only effect; inactive = no such curve, though single readings can be large or run the other way.

The compounds below were run against Cytochrome P450 3A4 (Homo sapiens) (UniProt P08684) (assay: qHTS Assay for Activators of Cytochrome P450 3A4 (AID 885; also: nearly all actives have a fitted effect of over 65% in size)). Settings: recombinant CYP3A4, Luciferin-PPXE luminescence, 60 min; series mostly up to 57.1 µM; activity change, positive = activation: at the top concentration.
Method in brief: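 Luminescent readout of luciferin formed from 25 uM Luciferin-PPXE (KM level) by 20 nM CYP3A4 in 200 mM KPO4, with 60 min NADPH-driven reaction at room temperature after 10 min compound exposure. Ketoconazole (57 uM) defined 100% inhibition.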
Potency is read from the fitted curve at half-maximal effect.

Chain of Cytochrome P450 3A4 (Homo sapiens) (P08684 whole entry, looked up): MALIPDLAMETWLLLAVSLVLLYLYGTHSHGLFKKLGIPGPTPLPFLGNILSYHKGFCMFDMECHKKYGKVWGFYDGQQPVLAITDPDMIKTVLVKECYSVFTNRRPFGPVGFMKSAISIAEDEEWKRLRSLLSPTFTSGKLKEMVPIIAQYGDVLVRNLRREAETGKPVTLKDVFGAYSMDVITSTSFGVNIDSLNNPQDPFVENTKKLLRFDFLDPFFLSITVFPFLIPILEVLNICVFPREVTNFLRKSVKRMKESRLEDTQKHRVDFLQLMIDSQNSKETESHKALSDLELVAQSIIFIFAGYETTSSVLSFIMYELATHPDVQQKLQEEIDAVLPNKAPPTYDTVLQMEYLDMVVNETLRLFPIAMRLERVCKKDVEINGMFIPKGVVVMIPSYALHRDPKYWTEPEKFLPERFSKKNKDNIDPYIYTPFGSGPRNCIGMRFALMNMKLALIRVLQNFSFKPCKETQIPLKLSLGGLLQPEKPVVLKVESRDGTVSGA

Row | SMILES | activity change, positive = activation | Potency
1 | CC(=O)c1c(O)cc(O)cc1O | -75.8% | 
2 | COc1cccc([C@@H]2Oc3ccc(OC)cc3/C(=N/OC[C@@H](O)COCc3ccco3)[C@@H]2O)c1 | -84.1% [at 11.4 µM] | 
3 | COc1ccc(-c2cc(=O)c3ccccc3o2)cc1 | -65.9% | 
4 | COc1ccc(/C=C/N(CCc2ccc(OC)c(OC)c2)C(=O)C(F)(F)F)cc1 | -97.3% [at 11.4 µM] | 
5 | COc1ccc(O[C@H]2C=C[C@@H](c3ccccc3)O[C@H]2COC(=O)CC/C(C)=N\O[C@@H](C)CN2CCCCc3nc(C)c(C)cc32)cc1 | -114% [at 11.4 µM] | 
6 | CCCNC(=O)OC[C@@H]1O[C@H](CCO/N=C2\c3cc(OC)ccc3O[C@H](c3cccc(OC)c3)[C@H]2O)C=C[C@@H]1Oc1ccc(OC)cc1 | -120% [at 11.4 µM] | 
7 | COc1c2c(cc3occ(-c4ccc5c(c4)OCO5)c(=O)c13)OC(C)(C)C=C2 | -97.8% | 
8 | COc1cc2c(cc1OC)-c1c(oc3cc(O)cc(O)c3c1=O)CO2 | -85.2% | 
9 | COc1ccc2c(c1)OC/C(=C/c1ccc(OC)c(OC)c1)C2=O | -115% | 
10 | CCO[C@H](c1cc(OC)cc([N+](=O)[O-])c1OC)[C@H](C)/C=C\CC(=O)OC | -72.1% [at 11.4 µM] | 
11 | C=C(C)C(O)/C=C/c1cccc(OC)c1 (stereo not given) | -69.2% [at 11.4 µM] | 
12 | C=C1C2CC[C@@]3(C)C(c4ccoc4)OC(=O)C[C@@]13OC1CC(OC(C)=O)C(C)(C)C(CC(=O)OC)[C@@]12C (stereo not given in full) | -105% | 
13 | COC(=O)C/C=C\[C@@H](C)[C@@H](/C=N\OC[C@@H]1O[C@H](c2ccccc2)C=C[C@@H]1Oc1ccc(OC)cc1)OC | -96.1% [at 11.4 µM] | 
14 | COc1cc(OC)c2c(=O)c(-c3ccc4c(c3)OCO4)coc2c1 | -99% | 
15 | C=CC[C@@H]1C=C[C@H](Oc2ccc(C)cc2)[C@H](COC(=O)NCc2cccc3ccccc23)O1 | -96.8% [at 11.4 µM] | 
16 | Cc1ccc(S(=O)(=O)N[C@H]2COC(=O)[C@@H](Cc3ccccc3)NC(=O)[C@@H](C)COC(=O)C/C=C\[C@@H]2C)cc1 | -80.1% [at 11.4 µM] | 
17 | COc1cc(O)c(C(=O)/C=C/c2ccc(O)c(OC)c2)c(OC)c1 | -99.4% | 
18 | COc1c(-c2coc3cc4c(cc3c2=O)CC(OC(C)=O)C(C)(C)O4)ccc2c1C=CC(C)(C)O2 (stereo not given) |  | 5.01 µM (active)
19 | COCOc1ccc(Br)cc1C(=O)[C@H]1O[C@H]1c1cccc(OC)c1 | -113% [at 11.4 µM] | 
20 | CCCCC#CC1C=CC(Oc2ccc(C(=O)OC)cc2)C(COC(=O)OCC)O1 (stereo not given) | -80.8% [at 11.4 µM] | 

Row | SMILES | activity change, positive = activation | Potency
21 | COc1ccc(/C=C/C2=CC3(C)CC2(C)C(c2ccc(OC)cc2)CC3=O)cc1 (stereo not given) | -60.7% [at 11.4 µM] | 
22 | CC(C)=CCc1c(O)cc2occ(-c3ccc4c(c3)OCO4)c(=O)c2c1O | -90.9% | 
23 | COc1cccc(-c2cc(=O)c3ccc(OC)cc3o2)c1 | -99.1% | 
24 | COc1ccc(O[C@H]2C=C[C@@H](c3ccccc3)O[C@@H]2CO/N=C(\C)CCN2CCCCc3nc(C)c(C)cc32)cc1 | -86.9% [at 11.4 µM] | 
25 | CC1(C)C(=O)C=C[C@@]2(C)C1C=C[C@@]1(C)C2CC[C@@]2(C)C(c3ccoc3)OC(=O)C3OC312 (stereo not given in full) | -88.2% | 
26 | OCC1OC(c2ccc3c(c2)OCO3)C=CC1Oc1cc(Cl)cc(Cl)c1 (stereo not given) | -90.6% [at 11.4 µM] | 
27 | COc1cccc([C@@H]2Oc3ccc(OC)cc3/C(=N/O[C@@H](C)c3cc(-c4c(C)cc(C)cc4C)no3)[C@@H]2O)c1 | -90.1% [at 11.4 µM] | 
28 | O=C1C=CC(=C(c2ccc(O)cc2)c2ccc(O)cc2)C=C1 | -77% | 
29 | COc1cc(OC)c2c(OC)c(-c3ccc4c(c3)OCO4)c(=O)oc2c1 | -103% | 
30 | Nc1nc2c(ncn2C2OC(COC(=O)c3ccccc3)C(OC(=O)c3ccccc3)C2OC(=O)c2ccccc2)c(=O)[nH]1 (stereo not given) | -64.1% | 
31 | C[C@@H](c1ccccc1)N1C(=O)[C@H]2[C@H]3[C@H](O)[C@H](O)C/C(=N/OC[C@@H](O)COCc4ccco4)[C@@H]3CC[C@@H]2C1=O | -82.9% [at 11.4 µM] | 
32 | CCCNC(=O)OC[C@@H]1O[C@H](CCO/N=C\[C@@H](C)[C@H](OCc2ccccc2)C(C)C)C=C[C@@H]1Oc1ccc(OC)cc1 | -83.7% [at 11.4 µM] | 
33 | COC(=O)C[C@@H]1O[C@H]1[C@H](C)[C@@H](OC)C(C)C | -66.6% [at 11.4 µM] | 
34 | C/C=C/OC(=O)NC(c1ccccc1)[C@]1(C(C)=O)CCOC1=O (stereo not given in full) | -81.2% [at 11.4 µM] | 
35 | CC(=O)Oc1c(-c2ccccc2)oc2c(CC=C(C)C)c3c(c(OC(C)=O)c2c1=O)C=CC(C)(C)O3 | -62.1% | 
36 | CC(=O)OCC1OC(c2ccc3c(c2)OCO3)C=CC1OC(C)=O (stereo not given) | -75.4% [at 11.4 µM] | 
37 | C=CCC1C=CC(Oc2ccc(OC)cc2)C(COC(=O)c2ccc(Br)cc2)O1 (stereo not given) | -92.4% [at 11.4 µM] | 
38 | COc1ccc(O[C@H]2C=C[C@@H](c3ccccc3)O[C@H]2COC(=O)CC/C(C)=N\O[C@@H](C)c2cn([C@H]3COC[C@H]3O)nn2)cc1 | -77.3% [at 11.4 µM] | 
39 | COc1ccc(O[C@H]2C=C[C@@H](c3ccccc3)O[C@H]2CO/N=C\C[C@@H]2C=C[C@H](OC(C)=O)[C@H](COC(C)=O)O2)cc1 | -90.6% [at 11.4 µM] | 
40 | COc1ccc(-c2cc(=O)c3ccccc3o2)cc1OC | -85.3% | 
